MsrA inhibitor: bovine MsrA enzyme inhibitors, primary screen, biochemical, absorbance, HTS | Methionine sulfoxide reductase A (Bos taurus) | purified bovine MsrA, absorbance read-out | inhibition, % at 15.5 µM | actives 0.75% (n = 360,000); in the data active = inhibition above about 4.5%;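 also: 0% = vehicle wells with enzyme and 100% = reference inhibitor wells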
rCAG binder: binders of r(CAG) RNA repeats, primary screen, biochemical, fluorescence; r(CAG) RNA repeat, TO-PRO-1 dye displacement fluorescence; inhibition, % at 3 µM; actives 1.3% (n = 370,000);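 active = inhibition above the plate cutoff, the mean of all test compounds on that plate plus 3 SD, cut at about 35% in these data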;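 also: 0% = DMSO alone and 100% = 100 µM mitoxantrone as full dye displacement; higher means more dye released from RNA so lower well fluorescence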
MsrA act: bovine MsrA enzyme activators, primary screen, biochemical, absorbance, HTS. activation, % at 10.6 µM. purified bovine MsrA, absorbance read-out. Methionine sulfoxide reductase A (Bos taurus). AID 602163, 2012. actives 0.3% (n = 360,000); in the data active = activation above about 7.5%;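 also: 0% = vehicle and 100% = reference activator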
PG9 Ab binder: binders of HIV-1 gp120 antibody PG9, primary screen, biochemical, TR-FRET; HIV-1 gp120 / PG9 antibody interaction; TR-FRET gp120-PG9 antibody binding; inhibition, % at 6.7 µM; actives 0.43% (n = 360,000); in the data active = inhibition above about 8.5%
sPLA2-III inh: human group III sPLA2 inhibitors, primary screen, biochemical, QFRET, BODIPY PC-A2 liposome substrate; QFRET BODIPY PC-A2 liposome hydrolysis, fluorescence; actives 0.56% (n = 370,000); inhibition, % at 12.2 µM; Group 3 secretory phospholipase A2 (Homo sapiens), Q9NZ20;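 active = inhibition above mean plus 3 SD of compounds lying within the high and low control bounds, cut at about 19% in these data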;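 also: 0% = median of test compound wells and 100% = no enzyme DMSO wells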
Target sequence (Q9NZ20 whole entry, looked up): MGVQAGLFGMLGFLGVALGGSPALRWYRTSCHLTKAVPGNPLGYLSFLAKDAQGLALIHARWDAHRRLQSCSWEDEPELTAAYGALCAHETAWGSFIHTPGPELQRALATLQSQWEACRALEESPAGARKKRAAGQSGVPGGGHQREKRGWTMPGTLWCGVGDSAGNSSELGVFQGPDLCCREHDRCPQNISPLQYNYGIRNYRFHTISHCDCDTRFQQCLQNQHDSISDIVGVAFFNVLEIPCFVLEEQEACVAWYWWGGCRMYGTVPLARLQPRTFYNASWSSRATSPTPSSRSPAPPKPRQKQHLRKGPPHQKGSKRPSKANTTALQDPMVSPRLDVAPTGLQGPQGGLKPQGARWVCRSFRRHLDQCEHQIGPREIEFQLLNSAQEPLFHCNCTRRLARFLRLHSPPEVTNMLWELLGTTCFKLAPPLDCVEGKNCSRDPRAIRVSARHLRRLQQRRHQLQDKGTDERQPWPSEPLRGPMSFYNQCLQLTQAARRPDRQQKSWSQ
rCAG bind conf: small molecules binding CAG repeat RNA – biochemical, fluorescence, confirmation | shares compounds with rCAG binder | r(CAG) RNA repeat, TO-PRO-1 dye displacement fluorescence | inhibition, % at 3 µM | actives 70% (n = 4,300) | AID 652065, 2013;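 active = inhibition above a per-plate cutoff, the mean inhibition of sample wells plus 3 SD, cut at about 35% in these data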;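 also: loss of TO-PRO-1 fluorescence as compound displaces dye from 1x1 AA loop RNA; 0% = DMSO only wells and 100% = 100 µM mitoxantrone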
dCAG dye counter: displacement of TO-PRO-1 from CAG DNA duplex, counter-screen for rCAG RNA repeat binder project, biochemical, fluorescence, TO-PRO-1 dye, d(CAG) DNA oligo. shares compounds with rCAG binder. d(CAG) DNA oligo TO-PRO-1 dye displacement. inhibition, % at 3 µM. actives 94% (n = 4,300). AID 652068, 2013;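 active = inhibition above its plate's cutoff, the mean test-well inhibition plus 3 SD, cut at about 4.8% in these data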;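 also: 0% = DNA dye mix with DMSO and 100% = 100 µM mitoxantrone; hits displace the dye from DNA and so lower well fluorescence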
DNA CAG DR: inhibitors of DNA CAG/GTC TO-PRO-1 complex, dose response, counter-screen for rCAG RNA repeat binder project, biochemical, fluorescence, TO-PRO-1 dye; IC50, µM; AID 686960, 2013; shares compounds with rCAG binder; actives 20% (n = 250); DNA CAG/GTC duplex TO-PRO-1 dye displacement fluorescence; in the data active = IC50 below about 10 µM
The depositor's hits bear a star; / = no result shown. Hits are enriched below; roughly 3.2% of the tested compounds scored in any of these assays.

SMILES | MsrA inhibitor | rCAG binder | MsrA act | PG9 Ab binder | sPLA2-III inh | rCAG bind conf | dCAG dye counter | others
CC(=O)/C=N/Nc1ccccc1 | 3 | -1 | -2 | -2 | 3 | / | /
CCOc1ccc(N(CC(=O)Nc2c(C)n(C)n(-c3ccccc3)c2=O)S(=O)(=O)c2ccc3c(c2)N(C(=O)C2CCC2)CC3)cc1 | / | 8 | / | / | -4 | / | /
O=C(O)Cc1ccc(N2N=C(c3ccccc3)CC2=O)cc1 | -1 | 68* | -7 | -3 | 6 | 22 | 6.0*
Cc1ccc(C2c3[nH]c4ccccc4c3C[C@H]3C(=O)N(c4ccccc4C(=O)N4CCC[C@@H]4C(=O)O)C(=O)N23)cc1 (stereo not given in full) | 1 | 39* | 0 | 1 | -24 | 57* | 19*
O=C(CSc1nc2ccccc2n1CCc1ccccc1)c1ccc(O)c(O)c1 | 1 | 61* | -4 | -3 | 24* | 64* | 38*
Cc1ccc(NC(=S)NNC(=O)CSc2nnc(SCc3cccc4ccccc34)s2)cc1 | / | 52* | / | / | -6 | 51* | 20*
O=C(O)c1ccccc1N/N=C/c1cc(Br)cc(Br)c1O | 3 | 45* | -11 | -1 | -3 | 92* | 75*
CC1CCN(c2ccc(C(=O)O)cc2NS(=O)(=O)c2ccc(C(C)(C)C)cc2)CC1 | / | 64* | / | / | -37 | 64* | 26*
CCCCNC(=O)O[C@H]1CC[C@@]23CCCN2C(=O)CCC[C@H]3C1 | / | / | / | / | 13 | / | /
CCn1c(COc2ccccc2)nnc1SCC(=O)Nc1ccc(Oc2ccccc2)cc1 | / | 5 | / | / | -3 | / | /
COc1ccc(S(=O)(=O)N2CC(C(=O)O)Oc3ccc(Cl)cc32)cc1 (stereo not given) | 0 | 20 | -1 | -1 | -13 | / | /
Cc1nn(-c2ccccc2)c(Cl)c1/C=C1\SC(=S)NC1=O | 4 | 65* | -10 | 0 | -18 | 64* | 18*
CC1CCC2(CC1)CCN(CCCOC(=O)Nc1cccc(C(F)(F)F)c1)C2=O (stereo not given) | / | -2 | / | / | 0 | / | /
S=c1[nH]nc(-c2ccco2)n1/N=C/C(Cl)=C/c1ccccc1 | 2 | 58* | -2 | 2 | -2 | 52* | 18*
CCCCCC(=O)Nc1nc(C)c(-c2csc(Nc3cc(Cl)ccc3OC)n2)s1 | 1 | 39* | -14 | 0 | 3 | 27 | 13*
CCNc1nc(CN2CCOCC2)nc2sc3c(c12)CCC3 | -1 | -4 | -3 | -1 | 5 | / | /
CC(=O)Nc1ccc(NC(=O)C(C)Oc2ccc(Cl)cc2Cl)cc1 (stereo not given) | 2 | -3 | -9 | 3 | 1 | / | /
Cc1ccc(C)c(N2C(=N)S/C(=C\c3ccc(-c4ccccc4C(=O)O)o3)C2=O)c1 | 4 | 45* | 3 | -1 | -24 | 39* | 10*
Cc1nn(C(C)C(=O)Nc2sc3c(c2C#N)CCCC3)c(C)c1[N+](=O)[O-] (stereo not given) | 1 | 6 | 0 | 1 | 7 | / | /
Oc1c(Cl)cc(Cl)cc1/C=C/c1ccc2cccc(O)c2n1 | 3 | 41* | -3 | -1 | 1 | 56* | 21*
